# From PubChem
# The full list was thinned out, with hits kept by preference.
# RXFP1 ag: activates the human relaxin receptor RXFP1. Q9HBX9. AID 2676. Potency, µM (doses to about 57.5 µM), most hits filed as activators. HEK293T-RXFP1 cAMP TR-FRET, 30 min; response scale: percent of porcine relaxin response, buffer zero. hit rate 0.3% among 370,000; note: nearly all actives have a fitted effect of over 60% in size
# Target sequence (Q9HBX9 whole entry, looked up): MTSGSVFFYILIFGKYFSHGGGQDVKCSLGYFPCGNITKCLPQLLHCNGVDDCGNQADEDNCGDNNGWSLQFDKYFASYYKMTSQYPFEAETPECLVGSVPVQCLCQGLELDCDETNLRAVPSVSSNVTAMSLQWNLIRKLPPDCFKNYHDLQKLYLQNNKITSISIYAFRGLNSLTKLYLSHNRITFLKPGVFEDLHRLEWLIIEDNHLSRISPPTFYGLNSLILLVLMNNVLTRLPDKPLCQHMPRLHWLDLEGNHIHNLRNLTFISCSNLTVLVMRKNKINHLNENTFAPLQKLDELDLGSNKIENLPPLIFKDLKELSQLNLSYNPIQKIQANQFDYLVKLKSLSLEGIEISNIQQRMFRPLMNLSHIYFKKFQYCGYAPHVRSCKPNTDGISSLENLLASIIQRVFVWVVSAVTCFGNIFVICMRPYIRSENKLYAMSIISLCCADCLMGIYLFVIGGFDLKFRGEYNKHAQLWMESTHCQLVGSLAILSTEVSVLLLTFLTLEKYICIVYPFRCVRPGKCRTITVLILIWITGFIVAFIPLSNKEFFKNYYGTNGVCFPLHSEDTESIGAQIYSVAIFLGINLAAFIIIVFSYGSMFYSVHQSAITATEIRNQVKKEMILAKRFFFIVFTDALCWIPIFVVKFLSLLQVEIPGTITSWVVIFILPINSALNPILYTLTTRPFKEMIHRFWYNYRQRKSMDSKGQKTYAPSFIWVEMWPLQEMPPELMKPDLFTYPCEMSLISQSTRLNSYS
#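 HEK293T cells stably expressing RXFP1 were pretreated with the PDE4 inhibitor Ro 20174, exposed to compounds for 30 min at 37C, lysed, and cAMP was read by TR-FRET. Data normalized to buffer (basal) and 29 nM porcine relaxin (100%).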
# PTHR1 ag: agonists of human PTHR1 parathyroid hormone receptor. Q03431. HEK293 GP2 PTHR1 cells, GloSensor cAMP luminescence, 1 h. Potency, µM (doses to about 115 µM), actives largely listed as activators. hit rate 0.075% among 410,000. AID 743266; note: nearly all actives have a fitted effect of over 55% in size
#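 HEK-293-derived GP2 cells expressing PTHR1 and a GloSensor cAMP reporter, 3,000/well, plated overnight, given luciferin plus IBMX (each 0.5 mM as added) for 1 h at 37 °C, then compound for 1 h at 37 °C. Luminescence was read after 15 min at room temperature.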
# TSHR antag: human thyrotropin receptor antagonism | TSHR-expressing cells, TSH-stimulated cAMP HTRF, 2 h; active compounds read low | activity change, negative = inhibition, % at 11.5 µM | hit rate 0.2% among 330,000 | P16473;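 active = activity change below a set negative limit, meaning inhibition stronger than a set level, cut at about -70% in these data; inconclusive = activity change between two set negative limits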
#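 Competitive HTRF cAMP read-out (cryptate anti-cAMP antibody, cAMP-d2; 30 min, room temperature) in freshly harvested TSHR cells. Compounds added before TSH at EC80 (4nM final), followed by 2 hours' incubation at 37 deg C.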
# NPSR antag: neuropeptide S receptor (human) antagonism, cAMP. CHO-NPSR cells, cAMP TR-FRET, antagonist mode. Potency, µM (titrated, usually from 38.3 µM), most hits filed as inhibitors. AID 1461. hit rate 1% among 220,000. Q6W5P4; note: nearly all actives have a fitted effect of over 50% in size
# RXFP1 antagonist: antagonists of human relaxin receptor RXFP1. HEK293-RXFP1, relaxin-stimulated cAMP HTRF, 30 min; active compounds read low. AID 1259400. hit rate 0.59% among 350,000. activity change, negative = inhibition, % at 57.5 µM;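 active = activity change of -60% or lower, but not beyond a set lower limit; inconclusive = change between -60% and -40%, or beyond the set limit; inactive = change above -40%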
# GLP1R cytotox: cytotoxicity in counter-screen for GLP-1R inverse agonists. HEK293 cAMP-luciferase reporter cells, luminescence, 24 h. hit rate 0.13% among 410,000. Potency, µM (highest dose often 38.3 µM), usual class: inhibitors;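 note: loss of luciferase light is scored as toxicity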
#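 A 23 nL compound transfer followed 12 hours of cell culture at 37 deg C; exposure then lasted 24 hr. Luciferase assay detection reagent was dispensed and plates read for luminescence after a 12 min room-temperature wait.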
# Numbers stand for hits; 0 = inactive; ? = inconclusive; - = not tested or not shown. Unless noted, calls come from the whole dose curve; as a rule, active = well fitted curve in the direction sought with a large enough effect; inconclusive = small, poorly fitted or top-dose-only effect, or another doubt; inactive = no such curve, though single readings can be large; an effect the other way counts as inactive or inconclusive.
SMILES,RXFP1 ag,PTHR1 ag,TSHR antag,NPSR antag,RXFP1 antagonist,GLP1R cytotox
CCc1ccc(NC(=O)CN(c2ccc(OC)cc2)S(=O)(=O)c2c(C)nn(C)c2C)cc1,0,0,0,-,-113,0
Cc1cc(N2C(=O)C(O)=C(C(=O)c3ccc(C)o3)C2c2cccs2)no1 (stereo not drawn),?,0,0,7.9µM,-,0
Cc1ccc(CO/N=C\Cc2snc(Sc3ncc(C(F)(F)F)cc3Cl)c2C#N)cc1,0,0,0,10µM,0,0
COc1ccc(-c2nn(-c3ccccc3)cc2/C=N/Nc2ccc3ccccc3n2)cc1OC,0,0,0,0,0,13µM
CN1C2CCC1/C(=C\c1ccc(F)cc1)C(=O)/C2=C/c1ccc(F)cc1,0,0,0,0,-,0
CCOc1ccc(CNC(=O)C2=Cc3cccc(OC)c3OC2)cc1,0,0,-,-,0,0
CCOC(=O)c1c(C)n(-c2ccc(C)cc2)c2c(CC(C)=O)c(Br)c(OC)c(O)c12,0,0,0,10µM,0,0
CCOc1cnn(-c2cc(Oc3ccc(C)cc3)ncn2)c(=O)c1Cl,0,0,0,0,0,0
CCOC(=O)c1c(NC(=O)c2ccco2)sc2c1CCCCC2,0,0,0,?,0,0
COc1ccc(-c2nn(-c3ccccc3)cc2/C=N/O)cc1OC,0,0,0,-,0,0
CCCCCCNC(=O)N[C@H](C(=O)NCCC[C@H]1CN2C(=NC[C@H]2C)N1CCC(c1ccccc1)c1ccccc1)C(C)O (stereo partly drawn),0,-,0,10µM,-,-
CN1CCN(CCn2c(=S)[nH]c3ccccc3c2=O)CC1,0,0,0,-,0,0
Cc1ccc(NC(=O)NCCCl)cc1S(=O)(=O)N1CCOCC1,0,0,0,0,0,0
C/C(=N/NC(=O)c1ccncc1)C(=O)O,-,-,-,-,0,-
CN1Cc2cc(C(=O)N3CCC(C4CCNCC4)CC3)ccc2NC(CC(=O)O)C1=O (stereo not drawn),-,-,-,-,0,-
C[C@H](Cc1ccccc1)Nc1ncnc2c1ncn2[C@@H]1O[C@H](CO)[C@@H](O)[C@H]1O,11.2µM,0,0,-,-,0
COc1ccccc1N1CCN(C(=O)C2CCN(S(=O)(=O)c3cn(C)cn3)CC2)CC1,0,0,-,-,0,0
O=C(N/N=C/c1ccc(-n2ccnc2)cc1)c1cccs1,0,0,0,-,0,0
Cc1nc(NC(=S)Nc2ccccc2)sc1C,0,0,0,1.26µM,0,0
CN(C/C=C/c1ccccc1)Cc1cccc2ccccc12,0,0,0,-,-69,0
CCc1ccc(S(=O)(=O)c2c[nH]c3cc(OC)c(OC)cc3c2=O)cc1,0,0,-,-,-,0
O=C(Nc1ccc(Nc2ccccc2)cc1)c1ccc(Br)o1,0,0,0,0,-68,0
COc1ccc(/C=C(\C#N)C(=O)N2COCC2(C)C)cc1,0,0,-75,-,0,0
CCOc1ccc(NCc2nc3ccccc3n2CCOc2ccccc2)cc1,0,0,0,0,0,0
Cc1ccc(C(=O)Nc2ccccc2Oc2ccccc2)o1,-,0,-,-,0,0
SMILES,RXFP1 ag,PTHR1 ag,TSHR antag,NPSR antag,RXFP1 antagonist,GLP1R cytotox
CC(C)NCC(O)Cn1c2c(c3ccccc31)CCc1c-2cnn1-c1ccccc1 (stereo not drawn),0,0,0,?,?,?
Clc1ccc(NCc2nc3ccccc3n2CCOc2ccccc2)cc1,0,0,-,-,-61,0
Cc1nnc(NC(=O)c2cccc(S(=O)(=O)N3CCc4ccccc43)c2)s1,0,0,0,1.6µM,0,0
CCC(C)NC(=O)CN1C(=O)CSc2ccc(S(=O)(=O)N3CCCC3)cc21 (stereo not drawn),0,0,-125,-,0,0
CCC12CN3CC(CC)(CN(C1)C3c1cccc(OC)c1O)C2=O (stereo not drawn),0,0,-,-,0,0
O=[N+]([O-])c1cc([N+](=O)[O-])c2oc(-c3ccccc3)c(Br)c2c1O,0,0,?,-,-113,?
C=C(C)CNC(=S)N/N=C1\CCCCc2ccccc21,0,0,0,?,0,4µM
Clc1cccc(Cl)c1C1Nc2cccc3cccc(c23)N1,0,0,-70.5,-,?,?
Cc1cc(=O)n2c(nc3ccccc32)[nH]1,0,32µM,0,0,0,0
Cn1c(CC(=O)Nc2ccccc2Cl)nnc1SCC(=O)NC1=NCCS1,0,0,0,-,0,0
CCCCn1c(O)c(/C=C2\C=NN=C2c2ccccc2)sc1=S,0,0,0,0,0,0
CCOc1cc(/C=C2/C(=O)ON=C2C)ccc1OCc1ccccc1F,0,0,0,16µM,0,0
Cc1ccc(C2=NC(=O)/C(=C/c3cc(O)c(O)c(Br)c3)S2)cc1,0,0,0,0,0,0
CN(C)c1ccc(NC(=O)N2CCOCC2)cc1,0,0,0,0,-69,0
CCCc1ncc(C(=O)O)s1,-,-,-,-,0,-
Cc1ccc(S(=O)(=O)/N=C2/NC(=O)/C(=C\c3cc(Br)cc(Br)c3O)S2)cc1,0,0,-99.8,-,0,0
Nc1c(SCCC(=O)O)ccc2c1C(=O)c1ccccc1C2=O,0,0,0,-,0,0
COc1cc(/C=C2\COC/C(=C\c3cc(OC)c(OC)c(OC)c3)C2=O)cc(OC)c1OC,0,0,0,?,-63,?
CC1CCc2cc(F)ccc2N1C(=O)CSc1nnc2c(n1)[nH]c1ccccc12 (stereo not drawn),0,0,0,0,-62.3,0
Cc1ccc2c(c1C)-c1c(ccc(C)c1C)C(=O)C2=O,-,0,-,-,-69,?
COc1ccc(CCNC(=O)[C@H](CC(C)C)NC(=O)N2CCn3c2nc2ccccc23)cc1OC,0,0,0,-,0,0
COCc1ccc(CN2CCCC(C(=O)Nc3ccccc3-c3ccc(OC)cc3)C2)o1 (stereo not drawn),0,0,0,-,0,0
OC1(c2ccc(F)cc2)CSC(=Nc2cccnc2)N1Cc1ccco1 (stereo not drawn),0,0,0,0,-62,0
Cc1cc(S(=O)(=O)C(CNC(=O)c2ccc(OC(C)C)cc2)c2cccs2)ccc1F (stereo not drawn),0,0,-,-,0,0
Fc1ccc2[nH]c3c(N4CCN(c5ccccc5)CC4)ncnc3c2c1,0,0,-89,?,0,?
COC(=O)[C@@H]1CC[C@H](C)[C@@H](c2ccc(C)cc2)N1C(=O)c1ccc(/C=N/O[C@@H](C)CN2CCCCc3nc(C)c(C)cc32)cc1,0,-,0,10µM,-,-
CCOc1cc(N2CCOCC2)c(OCC)cc1NC(=O)c1ccc(S(C)(=O)=O)cc1,0,0,0,0,0,0
